# About 83,000 compounds went through this panel and 20% of them were active in at least one assay; those are over-represented in the sample as a whole.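 Plates (96-well) were seeded with cells, treated with compound at one concentration, and incubated for 48 hours before percent growth was determined.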 Values without a mark were called inactive. The source made the active and inactive calls. How the source made its calls: active means growth percent below 10; inactive means the rest.
# Assays:
# Assay in all cases: NCI-60 one-dose screen, 48 h (100 = growth as untreated, 0 = no growth, -100 = all killed)
# Conditions in all cases: 10 µM unless noted
# [1] = tested on: HCT-15 colon
# [2] = tested on: HT29 colon
# [3] = tested on: SNB-75 CNS
# [4] = tested on: SNB-19 CNS
# [5] = tested on: U251 CNS
# [6] = tested on: PC-3 prostate
# [7] = tested on: SK-MEL-5 melanoma
# [8] = tested on: UACC-62 melanoma
# [9] = tested on: SK-MEL-28 melanoma
# [10] = tested on: LOX IMVI melanoma
SMILES,growth [1],growth [2],growth [3],growth [4],growth [5],growth [6],growth [7],growth [8] [%],growth [9] [%],growth [10]
Cc1ccccc1-c1nc(C(Cl)Cl)nc2cc(-c3ccccc3)nn12,36.1%,13.7%,8.7% (active),69.8%,47.2%,62%,86.4%,74.4,97.3,–
CC(C)=CCC[C@](C)(O)[C@H]1CC[C@]2(C)[C@@H]1CC[C@@H]1[C@@]3(C)C/C(=C/c4ccc(Br)cc4)C(=O)C(C)(C)[C@@H]3CC[C@]12C,85.4%,77%,-50.3% (active),95.2%,86.9%,70.5%,96.8%,78.6,100,–
COc1cccc(-c2nn(-c3ccccc3)cc2-c2ccnc(NCCCN)c2)c1,56.7%,86.2%,45.4%,48.9%,38.9%,47.7%,28.5%,–,–,54.8%
CCCCCCCC(=O)SCC/C=C/[C@@H]1CC(=O)NCc2cccc(n2)CN(Cc2ccc3ccccc3c2)CC(=O)N[C@@H](C(C)C)C(=O)O1,57.8%,14.5%,29.2%,48.9%,35.9%,34.8%,9.24% (active),–,–,5.42% (active)
Clc1ccc(Cn2cc(-c3nc4ccc(Br)nc4n3Cc3ccc(Cl)cc3)c3cccnc32)cc1,87.2%,96.3%,64.1%,89.2%,94.8%,65.7%,74.3%,–,–,85.4%
Oc1ccc(CCC2CCCC(CCc3ccc(OCCF)cc3)N2)cc1 (configuration not stated),88.1%,87.2%,78.7%,101%,85.8%,87.8%,90%,–,–,98.7%
COc1ccc(C2c3ccccc3NC(=O)N2C2CCN(C)CC2)c(OC)c1 (configuration not stated),95.6%,100%,72.7%,93%,100%,94.4%,84.7%,–,–,103%
COc1cccc(-c2nn(-c3ccccc3)cc2-c2ccnc(NCCCNS(=O)(=O)c3ccccc3)c2)c1,26.5%,19%,62.1%,47.9%,34%,15.7%,11.3%,–,–,33.1%
COc1ccc(C2=NN(c3nc(-c4ccc(OC)cc4)c(C#N)c(=O)n3C)C(=O)CC2)cc1,106%,109%,86.5%,96.7%,100%,82.4%,96.3%,–,–,101%
Nc1c(C(=O)Nc2cccc3ccccc23)sc2nc3c(cc12)CCCC3,26.8%,2.73% (active),37.9%,39.2%,25.4%,39.9%,28.2%,–,–,38.6%
N#CCCCCCn1c2ccccc2c2c3c(c4c5ccccc5n(CCCCCC#N)c4c21)C(=O)N(O)C3=O,97.3%,68%,100%,66.7%,83.8%,68.5%,74.2%,–,–,24%
C=C1C(=O)O[C@H]2[C@H]1CC/C(Cn1cc(-c3ccc(OC)cc3)nn1)=C\CC[C@@]1(C)O[C@@H]21,-71.4% (active),-82% (active),91.4%,69.5%,23%,39.4%,41.8%,–,–,-79.3% (active)
CCc1ccccc1NC(=O)c1sc2nc3c(cc2c1N)CCCC3,28.1%,13.5%,12.3%,37.6%,27.8%,52.9%,34.8%,–,–,36.5%
O=S(=O)(NCCNc1cc(-c2cn(-c3ccccc3)nc2-c2cccc(O)c2)ccn1)c1ccc(C(F)(F)F)cc1,28.5%,4.36% (active),49.7%,54.4%,36.5%,22.6%,36.9%,–,–,23.5%
COc1cccc(-c2nn(-c3ccccc3)cc2-c2ccnc(NCCNS(=O)(=O)c3ccc(C(F)(F)F)cc3)c2)c1,11.9%,-14.6% (active),46.8%,21.8%,15.4%,5.74% (active),-94.7% (active),–,–,4.44% (active)
CCc1cccc(CC)c1NC(=O)c1sc2nc3c(cc2c1N)CCCC3,55%,77.4%,54.2%,71.3%,73.4%,63%,63.9%,–,–,75.2%
COc1ccc2c3c(c4ccccc4cc13)C(=O)N(CCN(C)CCN)C2=O,-67.1% (active),-65.2% (active),8.84% (active),-36.9% (active),-86.3% (active),-63.2% (active),-98% (active),–,–,-84.8% (active)
N#CCCCCCn1c2ccccc2c2c3[nH]c(=O)[nH]c(=O)c3c3c4ccccc4n(CCCCCC#N)c3c21,86.6%,27%,26.3%,55.6%,28.9%,64.3%,28.6%,–,–,31.9%
COc1cccc(-c2nn(-c3ccccc3)cc2-c2ccnc(NCCCNS(=O)(=O)c3ccc(C(F)(F)F)cc3)c2)c1,22.3%,-6.28% (active),47.4%,38%,27.1%,12.9%,-54.2% (active),–,–,36%
COc1cccc(-c2nn(-c3ccccc3)cc2-c2ccnc(NCCNS(=O)(=O)c3ccccc3)c2)c1,20.3%,16.9%,67.7%,42.6%,34.8%,17.5%,17.1%,–,–,41%
CCN(CC)C(=O)CCCCCn1c2ccccc2c2c3c(c4c5ccccc5[nH]c4c21)C(=O)N(O)C3=O,45.9%,-43.7% (active),74.4%,47.2%,10.5%,30%,25.9%,–,–,-59% (active)
COc1cc(-c2cc3cc(O)ccc3oc2=O)cc(OC)c1OC,91.4%,103%,65.3%,95.5%,99.3%,85.3%,93.6%,–,–,103%
O=C(CCCCCn1c2ccccc2c2c3c(c4c5ccccc5[nH]c4c21)C(=O)N(O)C3=O)N1CCOCC1,49.2%,0.235% (active),87%,47.3%,33.9%,26.5%,0.765% (active),–,–,-16.8% (active)
COc1cccc(-c2nn(-c3ccccc3)cc2-c2ccnc(NCCNS(=O)(=O)c3ccc(Cl)cc3)c2)c1,24.1%,11.6%,66.2%,46%,31.2%,10.6%,-13.7% (active),–,–,24.5%
Nc1c(C(=O)Nc2c(Cl)cccc2Cl)sc2nc3c(cc12)C(=O)CCC3,35.5%,13.3%,14.1%,39.6%,26.4%,39.9%,10.4%,–,–,44.4%
COC(=O)[C@]12CC[C@@H](C)[C@H](C)[C@@H]1C1=CC[C@@H]3[C@@]4(C)C[C@@H](O)OC[C@](C)(C=O)C4C(=O)C[C@@]3(C)[C@]1(C)CC2 (some centres not stated),5.82% (active),-59.3% (active),13.3%,27.1%,0.219% (active),5.85% (active),-91.3% (active),–,–,-34.2% (active)
COc1ccc(O)c(-c2cc(-c3ccc(Cl)cc3)c(C#N)c(=O)[nH]2)c1,66.5%,75.7%,62.7%,69.7%,46.6%,55.6%,57.7%,–,–,63.2%
COc1ccccc1CNc1nc(N)nc2[nH]c3ccc(O)cc3c12,41%,18.9%,35.8%,59%,37.4%,65.5%,38.3%,–,–,43.2%
CNC(=O)c1cc(Oc2ccc3nc(NC(=O)Nc4ccc(Cl)cc4)sc3c2)ccn1,84.8%,68.8%,50.6%,59.3%,37.3%,66%,73.3%,–,–,51.6%
COC(=O)[C@]12CC[C@@H](C)[C@H](C)[C@@H]1C1=CC[C@@H]3[C@@]4(C)C(c5ncon5)=C[C@@](C)(CO)C4=CC[C@@]3(C)[C@]1(C)CC2,-64.9% (active),-68.2% (active),55.5%,6.01% (active),-59.5% (active),-12.7% (active),-71.6% (active),–,–,-93.7% (active)
